# Assay results published in article PMC7862700, “An all-to-all approach to the identification of sequence-specific readers for epigenetic DNA modifications on cytosine”.
# Legend:
# Assay in all cases: DAPPL (digital affinity profiling via proximity ligation, sequencing); 10 mM Tris-HCl pH 7.5, 50 mM NaCl, 1 mM DTT, 4% glycerol, room temperature, 30 min; GST-TFs on glutathione beads, 16-mer random dsDNA library, 0.1% formaldehyde crosslink after washing; high values mean tight binding
# [1] = target: T1, FEV (Homo sapiens, UniProt Q99581 1-238); settings: protein: recombinant; tags: N-terminal GST; dsDNA, one strand shown
# T1 sequence: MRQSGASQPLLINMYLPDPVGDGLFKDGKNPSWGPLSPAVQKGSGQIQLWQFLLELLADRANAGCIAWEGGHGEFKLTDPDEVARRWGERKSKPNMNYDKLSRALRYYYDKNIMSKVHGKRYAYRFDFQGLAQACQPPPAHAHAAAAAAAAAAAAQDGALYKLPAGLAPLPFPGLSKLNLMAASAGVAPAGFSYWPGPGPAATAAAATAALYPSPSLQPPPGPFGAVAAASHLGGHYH
# Outline: (§1)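 In yeast, human transcription factors were expressed with a GST fusion, then pulled down on glutathione beads and given DNA barcodes. Pooled with a tag-only sample, they were exposed to 200 nmole of a 16-mer random double-stranded DNA library (Tris/NaCl/DTT/glycerol buffer, room temperature, 30 min), washed, crosslinked with 0.1% formaldehyde, proximity-ligated using BsaI/T4 ligase for 1 h at 37 °C, PCR-amplified and read on an Illumina NextSeq500. Each hexamer's frequency of reads for a factor, divided by the matching frequency for the tag-only sample, gives the binding signal.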
# [2] = target: ETV5 (Homo sapiens, UniProt P41161 1-510); settings: protein: recombinant; tags: N-terminal GST; dsDNA, one strand shown
# Chain of ETV5 (P41161 whole entry): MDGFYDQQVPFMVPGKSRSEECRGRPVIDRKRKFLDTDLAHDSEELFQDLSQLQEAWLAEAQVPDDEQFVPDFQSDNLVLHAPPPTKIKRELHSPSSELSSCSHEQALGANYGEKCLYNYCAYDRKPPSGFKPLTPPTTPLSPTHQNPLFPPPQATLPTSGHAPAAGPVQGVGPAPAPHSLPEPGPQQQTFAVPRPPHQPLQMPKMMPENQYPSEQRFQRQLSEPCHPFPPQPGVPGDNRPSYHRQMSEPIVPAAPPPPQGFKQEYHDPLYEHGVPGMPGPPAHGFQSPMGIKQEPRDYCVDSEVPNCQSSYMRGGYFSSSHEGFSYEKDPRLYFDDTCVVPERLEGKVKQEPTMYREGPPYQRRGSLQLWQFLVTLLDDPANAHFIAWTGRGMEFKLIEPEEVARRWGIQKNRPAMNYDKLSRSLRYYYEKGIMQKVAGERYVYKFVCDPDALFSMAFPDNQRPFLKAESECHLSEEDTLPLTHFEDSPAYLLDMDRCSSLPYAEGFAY
# Outline: as §1
# [3] = target: HSF1 (Homo sapiens, UniProt Q00613 1-529); settings: protein: recombinant; tags: N-terminal GST; chain copies: 3; dsDNA, one strand shown
# Chain of HSF1 (Q00613 whole entry): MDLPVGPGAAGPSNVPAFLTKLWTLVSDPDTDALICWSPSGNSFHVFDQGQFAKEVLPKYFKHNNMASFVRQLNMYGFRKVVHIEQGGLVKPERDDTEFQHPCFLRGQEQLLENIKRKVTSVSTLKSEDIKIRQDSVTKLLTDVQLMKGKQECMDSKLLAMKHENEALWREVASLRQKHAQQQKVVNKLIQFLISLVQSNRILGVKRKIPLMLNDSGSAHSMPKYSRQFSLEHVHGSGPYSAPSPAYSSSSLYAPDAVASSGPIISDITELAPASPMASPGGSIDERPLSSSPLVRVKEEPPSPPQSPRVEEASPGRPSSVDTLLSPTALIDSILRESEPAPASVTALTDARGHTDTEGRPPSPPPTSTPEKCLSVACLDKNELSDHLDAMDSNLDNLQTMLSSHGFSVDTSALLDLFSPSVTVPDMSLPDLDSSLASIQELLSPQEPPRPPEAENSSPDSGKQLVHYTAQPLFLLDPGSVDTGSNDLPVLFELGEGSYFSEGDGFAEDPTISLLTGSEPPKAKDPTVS
# Outline: as §1
# [4] = target: T2, SPIC (Homo sapiens, UniProt Q8N5J4 1-248); settings: protein: recombinant; tags: N-terminal GST; dsDNA, one strand shown
# T2 sequence: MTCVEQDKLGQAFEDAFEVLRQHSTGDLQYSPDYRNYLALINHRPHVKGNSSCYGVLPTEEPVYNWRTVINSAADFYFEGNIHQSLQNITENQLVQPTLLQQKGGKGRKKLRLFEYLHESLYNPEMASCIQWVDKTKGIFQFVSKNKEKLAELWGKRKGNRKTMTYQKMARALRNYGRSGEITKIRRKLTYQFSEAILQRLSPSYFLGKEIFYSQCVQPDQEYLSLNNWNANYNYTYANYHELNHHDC
# Outline: as §1
# [5] = target: ELF4 (Homo sapiens, UniProt Q99607 1-663); settings: protein: recombinant; tags: N-terminal GST; dsDNA, one strand shown
# Chain of ELF4 (Q99607 whole entry): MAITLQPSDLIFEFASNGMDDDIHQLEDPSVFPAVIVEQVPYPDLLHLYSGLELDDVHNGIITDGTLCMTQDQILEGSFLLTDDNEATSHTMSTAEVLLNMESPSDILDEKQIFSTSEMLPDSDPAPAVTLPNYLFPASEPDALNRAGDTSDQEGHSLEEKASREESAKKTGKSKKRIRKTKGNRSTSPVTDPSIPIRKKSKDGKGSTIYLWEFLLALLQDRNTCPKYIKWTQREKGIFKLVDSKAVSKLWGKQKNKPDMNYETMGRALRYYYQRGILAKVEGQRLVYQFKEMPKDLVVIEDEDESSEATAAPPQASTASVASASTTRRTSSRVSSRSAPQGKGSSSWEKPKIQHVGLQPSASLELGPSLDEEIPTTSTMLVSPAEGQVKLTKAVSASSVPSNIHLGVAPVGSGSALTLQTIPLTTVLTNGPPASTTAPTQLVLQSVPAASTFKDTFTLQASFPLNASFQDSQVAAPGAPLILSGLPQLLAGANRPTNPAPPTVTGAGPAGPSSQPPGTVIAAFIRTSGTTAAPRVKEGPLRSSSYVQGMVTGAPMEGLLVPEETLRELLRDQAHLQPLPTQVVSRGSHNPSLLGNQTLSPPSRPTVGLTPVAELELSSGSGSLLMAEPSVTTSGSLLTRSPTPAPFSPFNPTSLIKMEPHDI
# Outline: as §1
# [6] = target: T3, ELK4 (Homo sapiens, UniProt P28324-2 1-405); settings: protein: recombinant; tags: N-terminal GST; dsDNA, one strand shown
# T3 sequence: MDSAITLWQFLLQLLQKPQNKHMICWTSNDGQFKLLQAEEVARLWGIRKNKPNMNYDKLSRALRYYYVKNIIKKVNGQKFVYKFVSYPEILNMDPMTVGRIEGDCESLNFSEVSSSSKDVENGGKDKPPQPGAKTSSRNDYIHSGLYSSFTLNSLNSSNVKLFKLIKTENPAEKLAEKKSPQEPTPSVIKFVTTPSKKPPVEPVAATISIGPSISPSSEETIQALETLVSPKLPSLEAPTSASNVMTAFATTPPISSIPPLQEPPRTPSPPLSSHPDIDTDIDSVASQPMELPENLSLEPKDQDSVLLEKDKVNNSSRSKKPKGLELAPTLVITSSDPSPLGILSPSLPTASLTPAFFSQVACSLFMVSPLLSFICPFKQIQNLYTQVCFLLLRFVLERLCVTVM
# Outline: as §1
# [7] = target: T4, ETV2 (Homo sapiens, UniProt O00321 1-342); settings: protein: recombinant; tags: N-terminal GST; dsDNA, one strand shown
# T4 sequence: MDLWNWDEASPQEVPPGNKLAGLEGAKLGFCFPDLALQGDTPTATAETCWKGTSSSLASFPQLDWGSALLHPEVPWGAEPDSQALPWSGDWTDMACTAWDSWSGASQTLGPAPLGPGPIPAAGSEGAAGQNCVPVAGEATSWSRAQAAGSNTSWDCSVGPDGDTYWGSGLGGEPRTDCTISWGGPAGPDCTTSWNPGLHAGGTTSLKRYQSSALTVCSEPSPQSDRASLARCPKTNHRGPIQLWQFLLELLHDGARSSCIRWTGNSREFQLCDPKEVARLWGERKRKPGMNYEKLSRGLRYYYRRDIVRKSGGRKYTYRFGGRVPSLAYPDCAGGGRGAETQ
# Outline: as §1
# [8] = target: T5, ELF3 (Homo sapiens, UniProt P78545 1-371); settings: protein: recombinant; tags: N-terminal GST; dsDNA, one strand shown
# T5 sequence: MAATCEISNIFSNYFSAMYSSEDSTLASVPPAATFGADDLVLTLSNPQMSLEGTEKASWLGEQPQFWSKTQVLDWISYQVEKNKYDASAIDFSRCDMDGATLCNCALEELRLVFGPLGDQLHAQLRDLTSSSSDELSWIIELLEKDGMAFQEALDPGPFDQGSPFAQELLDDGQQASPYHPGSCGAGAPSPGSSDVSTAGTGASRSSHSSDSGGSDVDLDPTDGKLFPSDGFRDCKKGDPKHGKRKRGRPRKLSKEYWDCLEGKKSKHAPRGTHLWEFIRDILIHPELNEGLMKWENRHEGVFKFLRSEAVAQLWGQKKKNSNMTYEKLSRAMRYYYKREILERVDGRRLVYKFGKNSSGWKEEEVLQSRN
# Outline: as §1
# [9] = target: CRX (Homo sapiens, UniProt O43186 1-299); settings: protein: recombinant; tags: N-terminal GST; dsDNA, one strand shown
# Chain of CRX (O43186 whole entry): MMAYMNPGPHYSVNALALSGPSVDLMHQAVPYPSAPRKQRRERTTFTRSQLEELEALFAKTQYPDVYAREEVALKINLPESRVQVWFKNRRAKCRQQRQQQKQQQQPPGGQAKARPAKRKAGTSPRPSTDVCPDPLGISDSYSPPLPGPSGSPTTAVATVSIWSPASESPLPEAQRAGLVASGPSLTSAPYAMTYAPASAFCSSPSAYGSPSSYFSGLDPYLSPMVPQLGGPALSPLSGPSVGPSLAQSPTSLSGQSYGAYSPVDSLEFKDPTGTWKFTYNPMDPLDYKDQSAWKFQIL
# Outline: as §1
sequence,measurement,setting,value
TCACTA,binding signal,[1],"1.11 fold enrichment (6-mer frequency, TF over GST control)"
same,binding signal,[2],"1.06 fold enrichment (6-mer frequency, TF over GST control)"
same,binding signal,[3],"1.16 fold enrichment (6-mer frequency, TF over GST control)"
same,binding signal,[4],"1.16 fold enrichment (6-mer frequency, TF over GST control)"
same,binding signal,[5],"1.12 fold enrichment (6-mer frequency, TF over GST control)"
same,binding signal,[6],"1.28 fold enrichment (6-mer frequency, TF over GST control)"
same,binding signal,[7],"1.18 fold enrichment (6-mer frequency, TF over GST control)"
same,binding signal,[8],"1.19 fold enrichment (6-mer frequency, TF over GST control)"
same,binding signal,[9],"1.27 fold enrichment (6-mer frequency, TF over GST control)"
